Experimental data from ChEMBL document CHEMBL4513216, “Probing the Open Global Health Chemical Diversity Library for Multistage-Active Starting Points for Next-Generation Antimalarials” (ACS Infect Dis, 2020).
The campaign covered roughly 65,000 compounds. About 2,100 (3.2%) showed an effect of 50% or more. The median lay at about -52%. Shown is part of a subset that was picked to be rich in strong results.

Tested on: Plasmodium falciparum
Test: Screen against P. falciparum Asexual Blood Stage (ABS), at 5uM
Type: functional, Dd2
Details: tested at 5 uM

Row | Structure (SMILES) | INHIBITION [%]
1 | Cc1csc(CCCNC(C)CC(=O)Nc2cccc(C)c2C)n1 (configuration not stated) | 50.9
2 | CC(C)(C)CN1CCCC12CCN(S(=O)(=O)c1ccccc1)C2 (configuration not stated) | 32.5
3 | CCOCCN1CCN(Cc2nc(CC(C)C)no2)CC1 | 18.6
4 | O=C(CCc1ccccc1F)NS(=O)(=O)c1ccc2c(c1)OCCO2 | -17.8
5 | c1cnc(N2CCCC3(CCN(CC4CCOC4)CC3)C2)nc1 (configuration not stated) | 56.4
6 | CC(O)(CN1CCC2(CC1)OCCO2)c1cccc(C(F)(F)F)c1 (configuration not stated) | -7.98
7 | c1ccc(CN2CCC3(CC2)CCN(c2ccccn2)C3)nc1 | 3.14
8 | CCN1CCOC(CNCc2ccccc2OCc2ccncc2)C1 (configuration not stated) | 55.3
9 | CNc1cc(C)nc(C2COCCN2Cc2csc(C)n2)n1 (configuration not stated) | -146
10 | CCOC(=O)N1CCN(C(=O)c2cc(OCC)c3ccoc3c2)CC1 | -79
11 | CN(C)c1cccc(C(=O)N2C[C@@H]3CC[C@H]2CN(C(=O)C2CCC2)C3)c1 | -111
12 | Cc1ccnc(NCc2cn3nc(C)sc3n2)n1 | -114
13 | COc1cc(C)sc1C(=O)NCCC(=O)N(C)c1ccccc1 | 33.9
14 | CN1CCN(C(CNC(=O)c2ccc(Cl)cc2F)c2cccs2)CC1 (configuration not stated) | 53.9
15 | COc1ccccc1-n1nc(CC(C)C)nc1CSc1nnc(N)s1 | -36.5
16 | CCCc1nc(CNCC2CCCN2c2cccnn2)cs1 (configuration not stated) | 37.5
17 | O=C(CCN1CCCCC1c1cc2ccccc2[nH]1)N1CCOCC1 (configuration not stated) | 39.3
18 | CC(C)C(=O)N1CCC2(CCN2CC2CC2)C1 (configuration not stated) | -74.5
19 | COCc1cccc(CNCc2c(C(C)C)nn(C)c2N(C)C)c1 | 36.5
20 | Cc1[nH]c2ccccc2c1CCNc1ncnc2c1CCNCC2 | -68.4
21 | CCc1c(-c2ccccc2)nc2c(c(C)c(C)n2CCN(C)C)c1N | 67.6
22 | COc1ccccc1OCCNCc1c(C(C)C)nn(C)c1N(C)C | 60.1
23 | N[C@H]1CN(S(=O)(=O)Cc2ccccc2)C[C@@H]1C1CC1 | 55.5
24 | CCS(=O)(=O)NC[C@]12COC[C@H]1CN(Cc1ccsc1)C2 | 19.6

Row | Structure (SMILES) | INHIBITION [%]
25 | COc1ccc(CNC(C)c2cccc(Cl)c2)c(OC)c1OC (configuration not stated) | 43.3
26 | CC(C)NC(=O)CCNC(=O)CCc1cc(Cl)cs1 | -9.13
27 | Cc1cc(C(=O)N2CCCC(n3cncn3)C2)no1 (configuration not stated) | 66.7
28 | Cc1ccc(-c2cn[nH]c2C2CCCN(c3cnccn3)C2)cc1 (configuration not stated) | -28
29 | COc1cc(CNCCc2cnn(C)c2)cc2c1OCO2 | -26.5
30 | Cc1ccsc1CN(Cc1ccccn1)CC(C)C | -56.9
31 | COc1ncc(C2(O)CCN(Cc3c(F)cccc3F)CC2)c(OC)n1 | 13.1
32 | CN(CCc1ccccc1)Cc1c(C2CCOCC2)[nH]c2ncccc12 | -22.4
33 | c1ccc(Cn2cccn2)c(CN2CCCCC2CCn2ccnc2)c1 (configuration not stated) | 64.4
34 | CCOCC(O)CN1CCN(C(=O)C2CCCCC2)CC1 (configuration not stated) | -108
35 | c1cnc(N2CCC3(CCN(CC4CCCC4)CC3)C2)nc1 | 43.8
36 | Cc1ncoc1C(=O)N1CCOC(Cc2ccccc2)C1 (configuration not stated) | -121
37 | CN1CCN(C[C@@H]2OC[C@H]3CN(CCc4ccccc4)CC[C@H]32)CC1 | 66.1
38 | Cn1ncc2c(NC3CCC(N)CC3)nc(C(C)(C)C)nc21 (configuration not stated) | 65.3
39 | Cc1ccc(CN2CCS(=O)(=O)C(C)(C)C2)cc1C | -98.2
40 | CC(=O)NCCC(=O)NCC1(c2c(F)cccc2F)CCCC1 | -77.3
41 | O=C(NCc1cncc2c1CCN(C1CCOCC1)C2)c1ccco1 | -81.7
42 | Cc1ccc(CN2C[C@@H]3C[C@H](C(=O)Nc4cccnc4)[C@H](C2)O3)cc1 | 41.3
43 | CCN1CCCC(O)(CNCc2ccccc2F)C1 (configuration not stated) | 40.6
44 | COC[C@]1(O)CCN(C2CCN(c3ccc(OC)cc3)CC2)CC1(C)C | -57.6
45 | CCc1nc(C2CCCN2Cc2nnc(C3CCC3)o2)no1 (configuration not stated) | -88
46 | CN(C)C1CCCN(Cc2cccc(Cn3cccn3)c2)CC1 (configuration not stated) | 34
47 | Cc1cc(C)cc(C(=O)Nc2cccc(CN3CCCC3C(N)=O)c2)c1 (configuration not stated) | -76.3
48 | Cc1ccc(N2C[C@H]3CCC[C@@H](CN(C)C)[C@H]3C2)nn1 | -54.9

Row | Structure (SMILES) | INHIBITION [%]
49 | CCn1ccnc1CN1CCN(CC(=O)NC(C2CC2)C2CC2)CC1 | 61.4
50 | Cc1n[nH]c(C)c1C1COCCN1C(=O)c1ccccc1 (configuration not stated) | -119
51 | COc1ccc(C(=O)NCC(c2cccn2C)N2CCCC2)cc1OC (configuration not stated) | 28
52 | CCN1C[C@@H]2CN(S(=O)(=O)c3cccs3)C[C@@H]2C1=O | 64.6
53 | CN(Cc1ccccc1)CC1CC2(CO1)CN(c1nncs1)C2 (configuration not stated) | -0.698
54 | c1ncn(CC2CCCN(Cc3cn4ccsc4n3)C2)n1 (configuration not stated) | -48.4
55 | Cc1ccc(N2CCCC(NCc3ccccn3)C2)nn1 (configuration not stated) | -71.8
56 | O=C(Cc1ccsc1)N1C[C@H]2CCC[C@@]2(COCc2ccccn2)C1 | -116
57 | CCOCc1nc2c(c(N(C)Cc3snnc3C)n1)CCNCC2 | -48
58 | COc1cc(F)c(NC(=O)N(C)Cc2cc(C)on2)cc1F | -69.1
59 | Cc1cnn(CCC(=O)N2CCN(C(=O)C(C)C)[C@@H]3CS(=O)(=O)C[C@@H]32)c1 | -87.4
60 | O=C(COc1coc(CN2CCOCC2)cc1=O)Nc1ccc(Cl)cc1 | -117
61 | NCC1CN(c2nc(-c3ccccc3)nc3c2CCNCC3)CCO1 (configuration not stated) | 69.5
62 | CC(=O)N(Cc1ncc(C(C)C)o1)C1CCN(Cc2cc(C)on2)C1 (configuration not stated) | -83.8
63 | CN(CCc1ccccn1)Cc1nccn1Cc1ccccc1 | 57.9
64 | Cc1cccc(CNc2cc(C3CCCNC3)ccn2)n1 (configuration not stated) | -46.7
65 | CC(c1nc(C2CC2)no1)N1CCN(Cc2noc(C3CC3)n2)CC1 (configuration not stated) | -55.4
66 | CCN(CC)C(=O)CN1CCC2(C=Cc3cc(Cl)c(C)cc3O2)CC1 | 49.3
67 | Fc1ccc(CNCC2Cn3nncc3CO2)cc1 (configuration not stated) | -21.1
68 | O=C(C1CC1)N1CCCC1C1CCN(Cc2ccccc2)CC1 (configuration not stated) | -40.8
69 | CC(C)(CO)NCc1nn(Cc2ccccc2)nc1-c1ccccc1 | 14.1
70 | CCOC(=O)c1ccc(S(=O)(=O)NCc2cccnc2N(C)C)cc1 | 54.1
71 | CCCC1CCCN(C(=O)Nc2ccc(F)c(C(N)=O)c2)CC1 (configuration not stated) | -46
72 | CS(=O)(=O)NC[C@]12COC[C@H]1CN(C(=O)C1CC(F)(F)C1)C2 | -80.1
